Reference: PubChem BioAssay (NCI)
Compounds without any hit were thinned out: in the full panel of roughly 83,000, 20% have a hit.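 Interpretation: 100, growth as untreated; towards 0, rising growth inhibition; 0, no net growth; 0 to -100, cell death. Compounds scoring below 10 were considered active.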 A number with no mark means an inactive call. Calls of active or inactive are those of the source.

Columns and labels:
Experiment in all cases: NCI-60 one-dose screen, 48 h (100 = growth as untreated, 0 = no growth, -100 = all killed)
Conditions in all cases: 10 µM unless noted
[1] = system: SN12C renal
[2] = system: UO-31 renal
[3] = system: TK-10 renal
[4] = system: ACHN renal
[5] = system: CAKI-1 renal
[6] = system: A498 renal
[7] = system: CCRF-CEM leukemia
[8] = system: MOLT-4 leukemia
[9] = system: SR leukemia

Row | Structure (SMILES) | growth [1] | growth [2] | growth [3] | growth [4] | growth [5] | growth [6] | growth [7] | growth [8] | growth [9]
1 | COc1ccc(Nc2cc(C)nc(NCc3ccccc3)n2)cc1 | 38.2% | 42% | 37.9% | 36.3% | 30.8% | 81% | -3.8% (active) | 3.02% (active) | 0.982% (active)
2 | CCOc1ccc(Nc2ccnc3cc(Cl)ccc23)cc1 | 7.43% (active) | -12.8% (active) | 7.11% (active) | 10.9% | 2.27% (active) | -19.5% (active) | 3.77% (active) | 4.04% (active) | 0.437% (active)
3 | CCOC(=O)CSc1c(-c2ccccc2)c2cc(Cl)ccc2[nH]c1=O | 102% | 86.2% | 107% | 97.6% | 92% | 101% | 95.7% | 88.3% | 75.8%
4 | OC(CNC1CCCCC1)Cn1c2ccc(I)cc2c2cc(I)ccc21 (stereo unspecified) | 70.1% | 47.7% | 94.6% | 75.4% | 63.9% | 87.8% | 78.1% | 68.2% | 68.1%
5 | COc1ccc(Cn2c(Br)c3c(c2Br)-c2nc(N)sc2CC3)cc1 | 41.2% | 52.4% | 71.1% | 55.2% | 39% | 11.6% | 4.26% (active) | 4.01% (active) | 4.13% (active)
6 | O=C(Cc1ccccc1)NC(c1ccc(Cl)cc1)c1c(O)ccc2ccccc12 (stereo unspecified) | 14.9% | -7.48% (active) | 17.1% | 10.1% | 4.37% (active) | 32.8% | 13.4% | 9.11% (active) | 4.83% (active)
7 | COCCN(C(=O)Cc1cccs1)C(C(=O)NCc1ccc(OC)cc1)c1ccc(C(C)C)cc1 (stereo unspecified) | 89.9% | 82.5% | 115% | 87.1% | 84.6% | 77.1% | 93.9% | 80.3% | 74.3%
8 | COc1ccc(Cn2c(Br)c3c(c2-c2cc(OC)c(OC)c(OC)c2)CCc2sc(NC(=O)c4ccc(OC)cc4)nc2-3)cc1 | 85% | 47.4% | 110% | 97.5% | 78% | 86.7% | 79% | 75.7% | 76.2%
9 | O=C(N/N=C/c1ccccc1Cl)C(=O)Nc1cccc(C(F)(F)F)c1 | 92.7% | 90.8% | 83.7% | 76% | 97.6% | 89.3% | 100% | 92.1% | 65.1%
10 | COc1ccc(C)c2sc(N(Cc3cccnc3)C(=O)c3ccc(C#N)cc3)nc12 | 7.62% (active) | -50.8% (active) | 18% | 5.85% (active) | -33.1% (active) | 2.59% (active) | 8.67% (active) | 3.94% (active) | 8.52% (active)
11 | COc1ccc(-c2nnc(COc3ccc(C(=O)/C=C/c4ccco4)cc3)o2)cc1 | 68.1% | 53.5% | 95.3% | 85.9% | 67.2% | 115% | 10.7% | 41.9% | 0.0515% (active)
12 | O=S(=O)(c1ccccc1)n1cc2c(c1-c1ccccc1)CCc1sc(Nc3ccccc3)nc1-2 | 77.1% | 70.4% | 100% | 77.9% | 75.8% | 89.4% | 72.6% | 76% | 79.3%
13 | CCOc1cccc(/C=N\Nc2nc(=O)cc(C(=O)OC)s2)c1O | 59.1% | 49.7% | 107% | 68.8% | 65.9% | 87.2% | 38.4% | 53.6% | 50.7%
14 | C1=CC2(C=C1)OC21CCC2(C=CC3(C2)OC3C2CCCCC2)CC1 (stereo unspecified) | 105% | 96.8% | 113% | 104% | 93.6% | 97.2% | 97.1% | 95.6% | 90.7%
15 | CCCC(c1nnnn1C1CCCCC1)N1CCN(C(=O)c2ccco2)CC1 (stereo unspecified) | 73.6% | 82.3% | 86.7% | 84.6% | 66.4% | 44.1% | 24.1% | 26.9% | 6.95% (active)
16 | CC1=C(CC(=O)c2cccc([N+](=O)[O-])c2)C(=O)c2ccccc2C1=O | -36% (active) | -64.3% (active) | -43.1% (active) | 13.8% | -28.1% (active) | 68% | 4.59% (active) | 36.5% | -46.1% (active)
17 | Nc1ccn(C2O[C@H](CO)[C@@H](O)[C@H]2O)c(=O)n1 (stereo partly specified) | 54.9% | 100% | 125% | 79.5% | 91.3% | 106% | 29.2% | 57.1% | 2.99% (active)
18 | COc1ccccc1N1CCN(C(CNS(=O)(=O)c2ccc(Cl)cc2)c2cccnc2)CC1 (stereo unspecified) | 90.8% | 111% | 111% | 103% | 104% | 56.7% | 55.5% | 46.7% | 49.5%
19 | O=C(Nc1ccc(C23CC4CC(CC(c5ccccc5)(C4)C2)C3)cc1)c1cccs1 | 66.7% | 66.5% | 76.9% | 76.9% | 77.6% | 65.4% | 56.8% | 57.7% | 38.7%
20 | COC(=O)[C@@H]1CCCN1C(=O)[C@H]1CCCN1C(=O)[C@@H](Cc1c[nH]c2ccccc12)NC(=S)Nc1cc(C(F)(F)F)cc(C(F)(F)F)c1 | 44.4% | 28.3% | 78.7% | 37.2% | 22% | 57.7% | 36.3% | 16.3% | 5.25% (active)
21 | CCOC(=O)c1ccc2[nH]c(-c3ccccc3)cc(=O)c2c1 | 98.2% | 97.1% | 112% | 97.5% | 98.5% | 94.4% | 89.7% | 94% | 96%
22 | NC(CCl)=NCCC[C@H](N)C(=O)O | 93.3% | 85.2% | 96.7% | 105% | 97.2% | 102% | 94.6% | 104% | 93.5%
23 | O=C(NC1CCCCC1)C(c1cccs1)N(CCc1ccccc1)C(=O)c1ccco1 (stereo unspecified) | 92.2% | 100% | 94.5% | 94.6% | 83% | 93% | 93.8% | 84.9% | 85.8%
24 | CCn1c(-c2nonc2Nc2ccc(OC)cc2)nc2ccccc21 | 109% | 90.1% | 101% | 108% | 102% | 78.8% | 105% | 116% | 110%
25 | CCCCCCC(O)(c1ccc(F)cc1)C(CN1CCOCC1)c1ccccc1 (stereo unspecified) | 35.3% | 19.4% | 34.2% | 23.7% | 33.1% |  | 18.1% | 17.7% | 23.2%
26 | CN(C)CCNc1cc(-c2ccccc2)nc2ccccc12 | -88.5% (active) | -94.2% (active) | -68% (active) | -27.5% (active) | -36.1% (active) | 52.4% | -9.11% (active) | 0.855% (active) | -23.1% (active)
27 | O=C(NC1CCN(Cc2ccccc2)CC1)c1cc(C(=O)NC2CCN(Cc3ccccc3)CC2)cc(C(=O)NC2CCN(Cc3ccccc3)CC2)c1 | 69.2% | -29.8% (active) | 80.8% | 94.5% | 12.2% | 96.1% | 2.34% (active) |  | 20.1%
